USP30 inh: blocks human USP30 ubiquitin-rhodamine cleavage | Q70CQ3 | purified USP30, Ub-rhodamine cleavage fluorescence | inhibition, % at 25 µM | 47,000 tested, 5.3% active
USP8 block: blocks human USP8 ubiquitin-rhodamine cleavage. P40818. purified USP8, Ub-rhodamine cleavage fluorescence, 30 min. inhibition, % at 20 µM. 47,000 tested, 4.2% active. AID 1645853
UCHL1 inh: inhibitors of human UCHL1 deubiquitinase; P09936; purified UCHL1, Ub-rhodamine cleavage fluorescence; inhibition, % at 20 µM; 47,000 tested, 0.2% active; AID 1645859
USP17 block: human USP17-like deubiquitinase inhibition | AID 1645855 | 47,000 tested, 6.5% active | A8MUK1 | purified USP17, Ub-rhodamine cleavage fluorescence, 3 h | inhibition, % at 50 µM
Target sequence (A8MUK1 whole entry, looked up): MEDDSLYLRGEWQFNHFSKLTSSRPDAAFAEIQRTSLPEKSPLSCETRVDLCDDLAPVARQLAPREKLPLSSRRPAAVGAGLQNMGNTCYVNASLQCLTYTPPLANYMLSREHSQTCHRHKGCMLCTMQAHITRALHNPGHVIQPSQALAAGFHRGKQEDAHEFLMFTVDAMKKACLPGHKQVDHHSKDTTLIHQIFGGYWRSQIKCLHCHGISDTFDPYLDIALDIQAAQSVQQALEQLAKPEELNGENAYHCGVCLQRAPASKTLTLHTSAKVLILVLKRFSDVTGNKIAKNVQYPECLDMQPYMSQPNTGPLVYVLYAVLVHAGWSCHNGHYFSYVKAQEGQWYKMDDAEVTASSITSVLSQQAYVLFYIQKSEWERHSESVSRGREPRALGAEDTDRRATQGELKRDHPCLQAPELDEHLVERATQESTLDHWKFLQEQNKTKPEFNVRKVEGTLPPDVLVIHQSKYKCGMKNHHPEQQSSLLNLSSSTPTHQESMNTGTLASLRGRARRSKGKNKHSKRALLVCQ
USP10 block: human USP10 deubiquitinase inhibition; 47,000 tested, 1.1% active; Q14694; inhibition, % at 20 µM; purified USP10, Ub-rhodamine fluorescence, 60 min; AID 1645856
USP7 inh: human USP7 deubiquitinase inhibition. Q93009. purified USP7, Ub-rhodamine cleavage fluorescence. inhibition, % at 20 µM. 47,000 tested, 0.3% active. AID 1645854
* marks the source's active call; other numbers are inactive results; nt = not tested or not shown. An excerpt weighted towards active compounds, which were near 13% of everything screened. Cut-off read from the data, not from the text of the source: active = inhibition above about 30%; inactive = the rest.

SMILES | USP30 inh | USP8 block | UCHL1 inh | USP17 block | USP10 block | USP7 inh
CNc1nc2c(c(=O)n1Cc1ccccc1)CCN(C(=O)c1ccc3ccccc3c1)C2 | 2.9 | 4.6 | 4.9 | 11.9 | 7.1 | 6.9
COc1ccccc1CNC(=O)Cn1c(=O)c2c(ncn2CC(C)C)n(Cc2ccccc2)c1=O | 31.3* | 26.3 | -1.9 | 18.6 | 8.7 | 1.1
CCn1c(SCC(=O)Nc2ccc(C)c(Cl)c2)nnc1-c1ccc2c(c1)OCCO2 | 39.8* | 31.3* | 5.3 | 17.0 | 18.0 | 3.9
Cc1ccc(Cn2ccc(NC(=O)c3cc(-c4ccco4)on3)n2)cc1 | -265.8 | -60.1 | -21.4 | 30.4* | -3.3 | -80.1
COc1ccc(C2CC(=O)c3c(oc(C(=O)OC(C)C)c3C)C2)cc1 (configuration not stated) | 6.1 | -1.5 | 1.8 | 7.0 | 6.1 | -10.4
CCc1nc2sc3c(SCC(=O)Nc4ccccc4)ncnc3c2c2c1COC(C)(C)C2 | -15.7 | 1.7 | -0.5 | -3.2 | -1.5 | -0.6
O=C(c1ccc(N2CCOCC2)c([N+](=O)[O-])c1)N(Cc1ccccc1)c1ccccn1 | -7.8 | -109.1 | 0.9 | -22.8 | -0.5 | -1.3
c1ccc2c(c1)CCN(c1nc3cc4c(cc3s1)OCO4)C2 | 5.3 | 33.5* | 0.7 | 27.6 | 5.4 | 2.7
CS[C@@]1(CO)NC(=O)[C@@](Cc2ccccc2)(SC)NC1=O | 1.2 | -11.6 | -0.9 | -19.7 | -4.5 | -0.3
O=C(Cn1cc(-c2nc(C3CC3)no2)ccc1=O)Nc1ccccc1 | -18.8 | 3.5 | 0.8 | 48.8* | 10.3 | 9.8
Cc1ccc(S(=O)(=O)c2cnc3ccc(C)cc3c2Nc2ccc(C)c(C)c2)cc1 | 4.6 | 7.6 | 1.2 | -13.5 | 4.0 | 9.0
O=C([C@@H]1CCCN1C1=NS(=O)(=O)c2ccccc21)N1CCN(c2ccccc2)CC1 | -0.1 | -0.2 | -1.7 | -6.5 | -3.8 | -1.9
Cc1cc(=O)[nH]c(NC2CCN(S(=O)(=O)c3ccccc3C(F)(F)F)CC2)n1 | -3.8 | -4.8 | 1.6 | -11.8 | -1.2 | 5.4
O=C(Nc1ccc(Cc2ccncc2)cc1)c1ccccc1Br | 2.0 | -2.2 | 1.5 | 3.6 | 4.1 | 4.3
Cn1c(=O)n(CCN2CCOCC2)c(=O)c2c1nc1n2CCN1c1cccc(Cl)c1 | 6.2 | -10.8 | -6.1 | -4.1 | -0.7 | -10.3
CNc1nccnc1C1CN(C(=O)c2snnc2C(C)C)CCO1 (configuration not stated) | 6.6 | 12.8 | -0.6 | 3.9 | 1.3 | 3.6
Cc1ccc(-n2nnc(-c3noc(-c4ccccn4)n3)c2C)cc1 | -9.0 | -8.5 | -2.6 | -5.3 | -0.7 | -7.9
COc1ccccc1NC(=O)c1nc(-c2cn(-c3ccc(F)cc3)nn2)no1 | -2.9 | 57.1* | -9.4 | nt | 21.1 | -8.6
Cc1cc(Nc2cnccn2)cc(C2CCCN(C(=O)CCOc3cccc(F)c3)C2)n1 (configuration not stated) | -12.6 | -2.3 | 4.2 | -2.5 | -6.9 | -13.1
Cn1c(=O)[nH]c(=O)c2c1nc1n(CCc3ccccc3)c(-c3ccccc3)cn21 | 49.9* | -22.6 | -1.4 | 53.6* | 4.4 | -10.0
Cc1cc2nc(N3CCOCC3)n(CC(=O)Nc3cccc(F)c3)c(=O)c2n1C | 12.9 | 18.7 | -0.1 | 38.1* | 0.0 | -0.1
c1ccc(Cn2c(CNc3cccc4ccccc34)nc3ccccc32)cc1 | -102.4 | 57.9* | 2.4 | -107.3 | 3.4 | -16.9
O=C(O)c1ccc2c(=O)n3c(nc2c1)/C(=C\c1ccc(Cl)cc1)CC3 | -78.0 | -6.7 | 6.2 | -12.8 | 19.3 | 0.3
CC1CN(S(=O)(=O)c2cccc(C#N)c2)Cc2ccccc2N1C (configuration not stated) | 2.7 | 2.2 | 2.0 | 7.1 | 2.3 | 2.5
CCCNC(=O)c1oc2ccc3c(c2c1C)C(=O)CC1(CCCC1)O3 | 39.4* | 10.3 | 3.7 | 20.4 | 5.8 | -1.9
Clc1cccc(N2CCN(c3ncnc4nc[nH]c34)CC2)c1 | 5.1 | -6.0 | -0.2 | 56.4* | -0.3 | 2.2
COc1ccccc1CNC(=O)c1nnn(-c2ccc(Cl)cc2)n1 | 34.5* | 1.5 | 4.0 | 19.1 | 6.5 | 7.3
N#Cc1ccc(C(=O)N2CCCC(n3c(=O)[nH]c4cncnc43)C2)cc1 (configuration not stated) | -121.4 | -19.3 | -23.0 | -41.7 | -6.5 | -21.5
